Values quoted from earlier work as cited in PubChem BioAssay AID977611.
The whole screen tested about 3,900 compounds, of which about 3,900 (100%) were called active. The limit is not given here; nearly all actives have Kd up to about 4200 µM. So high a share suggests a set chosen from earlier hits. The list shows a part of the results. Where a SMILES comes first, the peptide text is derived from it. Square brackets hold non-standard residues; d marks the D form. Residues, ends and D or L forms follow the SMILES beside them. Peptide text beside a SMILES is read from it. Orn(CH(NH2)2) = NC(N)NCCC[C@H](N)C(=O)O; Leu(ol) = CC(C)C[C@H](N)CO

Test: PubChem AID 977611
Conditions: PDB protein-ligand complexes, literature Kd

NC1NC(=O)c2ncn([C@@H]3O[C@@H]4CO[P+](O)(O)O[C@H]4[C@H]3O)c2N1 (some centres undefined)
Kd (protein: Diguanylate cyclase, PDB entry 4kg1): 274 nM (active)

Nc1ncnc2c1ncn2[C@@H]1O[C@@H]2CO[P+](O)(O)O[C@@H]3[C@H](O)[C@@H](CO[P+](O)(O)O[C@H]2[C@H]1O)O[C@H]3n1cnc2c1NC(N)NC2=O (some centres undefined)
Kd (protein: Stimulator of interferon genes protein, PDB entry 4ksy): 3.79 nM (active) | Kd (protein: Stimulator of interferon genes protein, PDB entry 4loh): 110 nM (active) | Kd (protein: Stimulator of interferon genes protein, PDB entry 4loj): 300 nM (active)

Nc1ncnc2c1ncn2[C@@H]1O[C@@H]2CO[P+](O)(O)O[C@@H]3[C@H](O)[C@@H](CO[P+](O)(O)O[C@@H]1[C@@H]2O)O[C@H]3n1cnc2c1NC(N)NC2=O (some centres undefined)
Kd (protein: Stimulator of interferon genes protein, PDB entry 4loi): 170 nM (active)

CC(C)[C@H](NC(=O)[C@H](CCC(=O)O)NC(=O)[C@H](C)NC(=O)[C@H](Cc1ccc(O)cc1)NC(=O)[C@H](CO)NC(=O)[C@@H]1CCCN1C(=O)[C@@H]1CCCN1C(=O)[C@H](C)NC(=O)[C@@H](N)CCC(=O)O)C(=O)O (H-EAPPSYAEV-OH)
Kd (protein: 3rd WW domain of Human Nedd4, PDB entry 4n7h): 3300 nM (active)

CC(C)C[C@H](NC(=O)[C@H](CC(C)C)NC(=O)[C@H](CCCNC(N)N)NC(=O)[C@H](CO)NC(=O)[C@H](CC(C)C)NC(=O)[C@H](CCCNC(N)N)NC(=O)[C@@H]1CCCN1C(=O)CN)C(=O)N[C@@H](CO)C(=O)N[C@@H](Cc1ccc(O)cc1)C(=O)N[C@@H](C)C(=O)O (HELM PEPTIDE1{G.P.[NC(N)NCCC[C@H](N[*:1])C(=O)[*:2]].L.S.[NC(N)NCCC[C@H](N[*:1])C(=O)[*:2]].L.L.S.Y.A}$$$$V2.0)
Kd (protein: rat Tom20(translocases of outer mitochondrial membranes), PDB entry 1om2): 20000 nM (active)

CSCC[C@H](NC(=O)[C@@H]1CCCN1C(=O)[C@@H](NC(=O)[C@H](CCCNC(N)N)NC(=O)[C@H](CO)NC(=O)CN)[C@@H](C)O[P+](O)(O)O)C(=O)N[C@@H](Cc1ccc(O)cc1)C(=O)NCC(=O)O (HELM PEPTIDE1{G.S.[NC(N)NCCC[C@H](N[*:1])C(=O)[*:2]].[C[C@@H](O[P+](O)(O)O)[C@H](N[*:1])C(=O)[*:2]].P.M.Y.G}$$$$V2.0)
Kd (protein: RNA polymerase-associated protein RTF1 homolog, PDB entry 4l1u): 5450 nM (active)

CC(C)C[C@@H](CO)NC(=O)[C@H](CO)NC(=O)[C@H](CCCNC(N)N)NC(=O)[C@H](CC(C)C)NC(=O)[C@H](CO)NC(=O)[C@H](C)NC(=O)[C@H](CC(C)C)NC(=O)[C@@H]1CCCN1C(=O)[C@H](Cc1ccc(O)cc1)NC(=O)[C@H](CC(C)C)NC(=O)[C@@H](N)CCC(=O)O (H-ELYPLASL[Orn(CH(NH2)2)]S[Leu(ol)])
Kd (protein: ALIX, PDB entry 2r05): 7000 nM (active)

CC(C)C[C@H](NC(=O)[C@H](CO)NC(=O)[C@H](CCCNC(N)N)NC(=O)[C@H](CC(C)C)NC(=O)[C@H](CO)NC(=O)[C@@H](NC(=O)[C@H](CC(C)C)NC(=O)[C@@H]1CCCN1C(=O)[C@H](Cc1ccc(O)cc1)NC(=O)[C@H](CC(C)C)NC(=O)[C@@H](N)CCC(=O)O)[C@@H](C)O)C(=O)O (H-ELYPLTSL[Orn(CH(NH2)2)]SL-OH)
Kd (protein: ALIX, PDB entry 2r02): 8000 nM (active)

CC[C@H](C)[C@H](NC(=O)[C@@H]1CCCN1C(=O)[C@H](CC(C)C)NC(=O)[C@@H](NC(=O)[C@H](CO)NC(=O)CN)[C@@H](C)O)C(=O)N1CCC[C@H]1C(=O)NCC(=O)N[C@H](C(=O)N1CCC[C@H]1C(=O)N1CCC[C@H]1C(=O)N1CCC[C@H]1C(=O)N[C@@H](CC(N)=O)C(=O)N[C@@H](Cc1ccc(O)cc1)C(=O)N[C@@H](CC(=O)O)C(=O)N[C@@H](CO)C(=O)N[C@@H](CC(C)C)C(=O)O)[C@@H](C)O (H-GSTLPIPGTPPPNYDSL-OH)
Kd (protein: Ubiquitin ligase Nedd4( WW? domain), PDB entry 1i5h): 53000 nM (active)

H-NPGLAYGNPYS-OH
Kd (protein: Galectin-8, PDB entry 4gxl): 5200 nM (active)

H-PLYTSPSLPNITLGLP-OH
Kd (protein: DNA-binding protein RFXANK, PDB entry 3uxg): 109000 nM (active)

Ac-LPLYTSPSLPNITLGLP-OH
Kd (protein: Ankyrin Repeat Domains of Human ANKRA2, PDB entry 3v31): 1600 nM (active)

H-TCIYNPLFGS-OH
Kd (protein: Sorting nexin-17 SNX17, PDB entry 4tkn): 1300 nM (active)

CCC(=O)C(=O)O
Kd (protein: 4-HYDROXY-2-OXO-HEPTANE-1,7-DIOATE ALDOLASE, PDB entry 4b5t): 470000 nM (active)

CC(=O)N[C@H]1/C(=N/OC(=O)Nc2ccccc2)O[C@H](CO)[C@@H](O)[C@@H]1O
Kd (protein: BETA-N-ACETYLHEXOSAMINIDASE, PDB entry 4azb): 57.7 nM (active) | Kd (protein: BETA-N-ACETYLHEXOSAMINIDASE, PDB entry 4azg): 79 nM (active) | Kd (protein: BETA-N-ACETYLHEXOSAMINIDASE, PDB entry 4azi): 35.6 nM (active)
